Compounds without any hit were thinned out: in the full panel of roughly 83,000, 20% have a hit.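 Single-concentration screen, 48 h exposure, 96-well plates. Endpoint: percent growth. Below 10 = active.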 Activity calls are given as the source filed them.

This assay deals with HCC-2998 colon. Kind of assay: NCI-60 one-dose screen, 48 h (100 = growth as untreated, 0 = no growth, -100 = all killed). Conditions: 10 µM unless noted. The method, then:
Growth inhibition of the HCC-2998 human tumor cell line is measured as a screen for anti-cancer activity. Cells are grown in 96 well plates and exposed to the test compound for 48 hours. Compounds are tested at a single concentration, which is 10^-5 M for most compounds. The reported endpoint is percent growth (GI% or GIPRCNT), where numbers from 0 - 100% represent growth inhibition, and numbers from -100% - 0 represent cell death. For example, a value of 40 represents 60% growth inhibition. A value of 0 means no net growth occurred over the course of the experiment. A value of -40 indicates 40% of cells at the beginning of the experiment died by the end of the experiment. A value of -100 means all cells are dead at the end of the experiment.
NCI-60 Human Tumor Cell Lines Screen was performed using the standard one-dose NCI protocol, which is described in more detail at https://dtp.cancer.gov/discovery_development/nci-60/default.htm.
Compounds with GIPRCNT values below 10 were considered active. Activity score was based on GIPRCNT using the following formula: […]
Score is 0 for GIPRCNT values of 100 or above, 50 for GIPRCNT values of 0, and 100 for GIPRCNT values of -100.
`O=C1/C(=C\c2ccco2)SC(=S)N1CCc1ccc(O)cc1`: the growth is 116% (inactive).
Take `COc1cc(-c2cc(-c3nc4ccccc4[nH]3)[nH]n2)cc(OC)c1OC`: the growth was 71.4% (inactive).
As for `COc1ccc(-c2cc(/C=C/C(=O)c3ccc(N)cc3)[nH]n2)cc1`, the figure is 35.4% (inactive); as for `COc1cc2nc(Cl)nc(Nc3cccc(C(=O)/C=C/c4ccc(F)cc4)c3)c2cc1OC`, 49.9% (inactive); as for `COc1ccccc1CNc1nc(N)nc2[nH]c3ccc(O)cc3c12`, 67% (inactive).
As for `O=c1[nH]ncc(Br)c1Br`, the growth is 54% (inactive).
As for `CCc1nnc(NC(=O)c2ccoc2COc2ccccc2)s1`, the growth is 69% (inactive).
Turning to `COc1cccc(-c2nn(-c3ccccc3)cc2-c2ccnc(NCCNS(=O)(=O)c3cccc(F)c3)c2)c1`, the growth is 17.1% (inactive).
On to `C[C@H]1OC(=O)/C=C/[C@@H](O)[C@@H](O)CCCCCCCC[C@@H]1O`, for which the growth was 102% (inactive).
Turning to `Cn1cc(-c2csc(-c3cn(CCCN4CCCCC4)c4ccccc34)n2)c2cccnc21`, the growth was 99% (inactive).
Consider `C[C@H]1[C@H]2C3=CC[C@@H]4[C@@]5(C)C/C(=C/c6ccco6)C(=O)C(C)(C)[C@@H]5CC[C@@]4(C)[C@]3(C)CC[C@@]2(C(=O)N2CCOCC2)CC[C@@H]1C`, for which the growth is 90.5% (inactive).
The result for `CC1(c2ccccc2)OC1C(=O)O` (stereo not given) reads 96.5% (inactive); that for `COc1ccc2c(c1)C(Br)=C(CCO)C2c1ccccc1` (stereo not given), 49.3% (inactive).
Take `Cc1cccc(C)c1NCc1nc(-c2ccccc2)n[nH]1`: the growth was 101% (inactive).
Turning to `O=S(=O)(NCCNc1cc(-c2cn(-c3ccccc3)nc2-c2cccc(O)c2)ccn1)c1ccc(F)cc1`, the growth was -34.9% (active).
In the case of `C=C1C(=O)O[C@H]2[C@H]1CC/C(Cn1cc(-c3ccc(F)cc3)nn1)=C\CC[C@@]1(C)O[C@@H]21`, the growth was -11.6% (active).
Regarding `COC(=O)[C@]12CC[C@@H](C)[C@H](C)[C@@H]1C1=CC[C@@H]3[C@@]4(C)C[C@@H](OC(C)=O)[C@H](OC(C)=O)[C@@](C)(COC(C)=O)[C@@H]4[C@H](O)C[C@@]3(C)[C@]1(C)CC2`, the growth was 5.84% (active).
Regarding `CCN1CCN(C(=O)[C@]23CCC(C)(C)C[C@@H]2C2=CC[C@@H]4[C@@]5(C)C/C(=C/c6ccncc6)C(=O)C(C)(C)[C@@H]5CC[C@@]4(C)[C@]2(C)CC3)CC1`, the growth is -68.8% (active).
Take `CC1(C)[C@@H](O)CC[C@]2(C)[C@H]3CC[C@@H]4[C@H]5[C@H](C(=O)/C=C/c6ccc(C(F)(F)F)cc6)CC[C@]5(CO)CC[C@@]4(C)[C@]3(C)CC[C@@H]12`: the growth is 77.2% (inactive).
As for `O=C(O)c1cccc2c1Cc1cc([N+](=O)[O-])ccc1-2`, the growth was 101% (inactive).
As for `CN(C)CCCC1(c2ccc(F)cc2)OCc2cc(-c3ccc(C(F)(F)F)nc3)ccc21` (stereo not given), the figure is 31.8% (inactive).
In the case of `O=C(O)/C(=C/c1ccc(O)cc1)c1ccccc1`, the growth is 95.8% (inactive).
The result for `CC(C)(C)n1cc(-c2ccnc(NCCCNS(=O)(=O)c3ccc(Cl)cc3)c2)c(-c2cccc(F)c2)n1` reads 63.4% (inactive); that for `N#C/C(=C\c1ccc(-c2ccc(F)cc2)o1)c1nc(-c2ccco2)cs1`, 51% (inactive).
In the case of `Cn1cc(-c2csc(-c3cn(CCNC(=O)OC(C)(C)C)c4ccc(F)cc34)n2)c2cccnc21`, the growth is 93.5% (inactive).
With `Nc1nc(Br)nc2c1ncn2C1CC(O)C(CO)O1` (stereo not given), the growth was 58.9% (inactive).
The result for `COC(c1ccccc1)(c1ccccc1)c1ccccc1` reads 142% (inactive); that for `Cn1cc(-c2csc(-c3cn(CCN)c4ccc(F)cc34)n2)c2cccnc21`, 91.1% (inactive).
Turning to `COc1cccc(-c2nn(-c3ccccc3)cc2-c2ccnc(NCCCNS(=O)(=O)c3ccc(Br)cc3)c2)c1`, the growth is 46% (inactive).
With `CC(=O)NC1=C(C#N)C(c2ccccc2Cl)c2c(ccc3ccccc23)O1` (stereo not given), the growth is 85.4% (inactive).
Consider `OCC1OC(n2cnc3c(Cl)ncnc32)CC1O` (stereo not given), for which the growth is 108% (inactive).
On to `COc1ccc(C2C(C#N)=C(N)Oc3c2sc2c(F)cccc32)cc1` (stereo not given), for which the growth was 85.2% (inactive).
For the compound `COC(=O)[C@]12CC[C@@H](C(/C=C/c3cccnc3)=N/O)[C@@H]1[C@H]1CC[C@@H]3[C@@]4(C)CC(=C/c5cccnc5)/C(=N/O)C(C)(C)[C@@H]4CC[C@@]3(C)[C@]1(C)CC2`, the growth was 45.9% (inactive).
The result for `CCCCC[C@H]1C/C=C2/C(=O)C(Cl)=C[C@@H]2C/C=C\CCCC(=O)O[C@@H](CCCCC)C/C=C2/C(=O)C(Cl)=C[C@@H]2C/C=C\CCCC(=O)O1` reads -88.6% (active).
As for `COC1=C(Br)C(=O)C(OC)=C(Br)C1=O`, the figure is 114% (inactive); as for `CC1(C)c2ccccc2C(=O)C1(Br)Cc1ccccc1` (stereo not given), 78.4% (inactive); as for `Cn1cc(-c2csc(-c3cn(CCCN4CCCCC4)c4ccc(F)cc34)n2)c2cccnc21`, 102% (inactive).
On to `Cc1nn(-c2ccc(Cl)cc2)c(=O)n1CCn1cnc2ccccc21`, for which the growth is 104% (inactive).
As for `C/C(=N\Nc1cc(C)c2ccccc2n1)c1ccccn1`, the growth was 4.77% (active).
For `COc1ccc(-c2cc(-c3c(C)oc4cc5occc5c(OC)c4c3=O)nc(N)c2C#N)cc1OC`, the growth was 98% (inactive).

The record behind these values is PubChem BioAssay (NCI).
